Assay outcomes as filed in PubChem BioAssay.
The list is a sample of the results.
3T3 cytotox: Cytotoxic Profiling in NIH 3T3 Cell Line of Diverse Libraries Using Quantitative High-Throughput Screening | NIH 3T3 viability, CellTiter-Glo ATP luminescence, 48-72 h | Potency, µM (titrated, usually from 96.7 µM), for the others: at the highest dose activity change, negative = cytotoxicity, most hits filed as inhibitors | 94,000 compounds, 4.3% hits; also: % is scaled to controls: 0 for no effect and ±100 for the full control effect; nearly all actives have a fitted effect of over 55% in size
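NIH 3T3 cells at 400 cells/well received 23 nL of compound by pintool and were incubated 48 or 72 h at 37 °C. Viability was read as ATP-coupled CellTiter-Glo luminescence.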
NPR1 antag: Natriuretic polypeptide receptor (hNpr1) antagonism - Primary qHTS. AID 1347048, 2019. Potency, µM (top dose mostly 46.3 µM), inactives show at the highest dose activity change, negative = inhibition, most hits filed as inhibitors. HEK293 hNpr1 GloSensor cGMP, ANP-stimulated luminescence. Atrial natriuretic peptide receptor 1 (Homo sapiens), P16066. 76,000 compounds, 1.6% hits; calls by dose curve; also: % is scaled to controls: 0 for no effect and ±100 for the full control effect; nearly all actives have a fitted effect of over 60% in size
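HEK293 cells stably expressing human Npr1 and cGMP GloSensor pGS-40F, loaded 2 h with 2% GloSensor reagent, given compound 30 min at room temperature. Luminescence read before and 20 min after 0.1 nM hNppA.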
HEK cytotox: Cytotoxic Profiling in HEK 293 Cell Line of Diverse Libraries Using Quantitative High-Throughput Screening. HEK 293 viability, ATP luminescence (CellTiter-Glo), 48-72 h. Potency, µM (doses to about 115 µM), for the others: top-dose activity change, negative = cytotoxicity, usual class: inhibitors. 94,000 compounds, 6.6% hits; also: % is scaled to controls: 0 for no effect and ±100 for the full control effect; nearly all actives have a fitted effect of over 60% in size
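Luminescence from cellular ATP, measured with CellTiter-Glo, indicates HEK 293 viability. Cells plated at 250 cells/well are treated with compound for 48 or 72 hr at 37 degree Celsius before reagent addition.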
FLuc inh-1: Firefly luciferase inhibition profiling of diverse chemical library using quantitative high-throughput screening. Luciferin 4-monooxygenase (Photinus pyralis), P08659. purified P. pyralis luciferase, luminescence, biochemical. Potency, µM (top dose mostly 115 µM), hits mostly inhibitors. 76,000 compounds, 2.5% hits. AID 1347043, 2019; also: % is scaled to controls: 0 for no effect and ±100 for the full control effect; nearly all actives have a fitted effect of over 65% in size
Target sequence (P08659 whole entry, looked up): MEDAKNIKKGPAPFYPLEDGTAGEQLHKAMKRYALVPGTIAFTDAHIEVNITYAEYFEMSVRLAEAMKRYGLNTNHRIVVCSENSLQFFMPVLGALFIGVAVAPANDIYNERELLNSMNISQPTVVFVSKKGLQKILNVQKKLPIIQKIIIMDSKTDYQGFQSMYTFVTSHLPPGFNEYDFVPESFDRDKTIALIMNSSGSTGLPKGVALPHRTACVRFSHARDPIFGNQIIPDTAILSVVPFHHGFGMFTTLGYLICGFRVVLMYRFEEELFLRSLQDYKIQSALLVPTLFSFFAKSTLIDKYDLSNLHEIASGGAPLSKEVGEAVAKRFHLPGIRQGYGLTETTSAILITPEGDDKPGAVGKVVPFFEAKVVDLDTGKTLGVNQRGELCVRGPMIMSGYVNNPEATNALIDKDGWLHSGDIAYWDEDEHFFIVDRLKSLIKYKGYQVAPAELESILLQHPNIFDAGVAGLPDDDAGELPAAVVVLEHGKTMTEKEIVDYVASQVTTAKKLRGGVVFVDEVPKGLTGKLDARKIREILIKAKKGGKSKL
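Purified P. pyralis luciferase (10nM final) in 50mM Tris acetate pH 7.5, 10mM Mg acetate, 0.01% Tween-20, 0.05% BSA with 10uM D-luciferin and 10uM ATP. Compounds titrated qHTS. Luminescence imaged on CCD.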
FLuc SDR no ATP: Firefly luciferase (FLuc-C-HiBiT) SDR gain of signal screen - without ATP. Potency, µM (highest dose often 32.7 µM), for inactives: at the highest dose activation (signal gain), actives largely listed as activators. 1,300 compounds, 7.8% hits. Purified FLuc-C-HiBiT, Nano-Glo HiBiT luminescence, no ATP. shares compounds with FLuc inh-1. AID 1963318, 2024; also: nearly all actives have a fitted effect of over 55% in size
FLuc SDR ATP: Firefly luciferase (FLuc-C-HiBiT) SDR gain of signal screen - plus ATP; shares compounds with FLuc inh-1; purified FLuc-C-HiBiT + ATP, HiBiT complementation luminescence; Potency, µM (titrated, usually from 32.7 µM), without a hit: top-dose activation (gain of signal), actives largely listed as activators; 1,300 compounds, 8.7% hits;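 also: signal reports ligand binding via conformational change of the enzyme rather than luciferase catalysis; % of control where 0% means no effect; nearly all actives have a fitted effect of over 55% in size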
FLuc inh-2: Firefly luciferase (FLuc-C-HiBiT) enzymatic inhibition screen - Functional assay | shares compounds with FLuc inh-1 | purified FLuc-C-HiBiT enzyme, luciferin luminescence | Potency, µM (series often up to 32.7 µM), for the others: at the top dose activity change, negative = inhibition, usual class: inhibitors | 1,300 compounds, 42% hits; also: % is scaled to controls: 0 for no effect and ±100 for the full control effect; nearly all actives have a fitted effect of over 70% in size
The depositor's hits bear a star; i = inactive; u = inconclusive; x = no result given; [ ] = remark or other dose. Unless noted, calls follow the shape of the dose curve; as a rule, active = well fitted curve in the direction sought with a large enough effect; inconclusive = small, poorly fitted or top-dose-only effect, or another doubt; inactive = no such curve, though single readings can be large; an effect the other way counts as inactive or inconclusive. Potency is read from the fitted curve at half-maximal effect.

SMILES | 3T3 cytotox | NPR1 antag | HEK cytotox | FLuc inh-1 | FLuc SDR no ATP | FLuc SDR ATP | FLuc inh-2
O=C1NC2(CCN(C(=O)c3ccc(Cl)cc3)CC2)COc2ccccc21 | -4.5% | x | -7.7% | x | x | x | x
O=C(c1nc2cccnc2n(CCc2ccccc2)c1=O)N1CCOCC1 | -1.9% | x | -3.2% | x | x | x | x
Cc1ccccc1NC(=O)CC[C@H]1NC(=O)c2ccccc2NC1=O | i | 3.0% | 2.3% | i | x | x | x
CC(C)(O)c1cc(CC2(NCC3CCCCC3)COC2)no1 | -12.4%[174 µM] | 12.1%[70.6 µM] | 0.9%[172 µM] | i | x | x | x
CC(=O)N1CCC(Oc2ccccc2-c2nc(-c3ccccc3)no2)C1 (centres undefined) | u | 12.0% | u | i | x | x | x
CCc1cccc(NCc2ccccc2-c2nnc(-c3ccccc3Cl)o2)c1 | x | x | x | x | 12.1% | 11.3% | -3.6%
CCOC(=O)c1ccccc1NC(=O)Cn1c(N2CCc3ccccc3C2)nc(C)cc1=O | -26.9% | 3.2% | -22.2% | i | x | x | x
COCCNC(=O)[C@H]1C[C@H](Oc2ccccc2)CN1Cc1ccc(OC(F)(F)F)cc1 | u | 3.1% | u | i | x | x | x
C[C@@H]1CN(c2nc(-c3ccccc3)no2)CC[C@@]1(O)C1CCC1 | u | 5.62µM* | u | 0.355µM* | u | u | 1.76µM*
CC(Oc1ccccc1F)C(=O)Nc1ccc(-c2nc3ccccc3s2)cc1 (centres undefined) | x | x | x | x | 16.0% | 10.8% | u
COc1ccc(C(=O)N2CCCN(C)c3ccccc32)c(OC)c1 | u | -21.6% | u | i | x | x | x
CCn1nc(-c2ccccc2SC)nc1N(C)C | 3.7% | 0.3% | -13.7% | i | x | x | x
COc1cc(-c2onc(C)c2C(=O)NCCCSC)cc(OC)c1OC | 5.0% | -26.8% | i | i | x | x | x
CC(C)(C)c1nnc2ccc(C(=O)NC3CCCCC3)cn12 | -28.7%[138 µM] | x | 0.0%[172 µM] | x | x | x | x
O=c1[nH]c(C2CCCN(Cc3cccc(-c4cccnc4)c3)C2)nc2ccc(F)cc12 (centres undefined) | u | -29.3% | u | i | x | x | x
CCn1cc(-c2ccc(OC)cc2)cc1C(=O)O | -23.0% | -2.6% | u | 25.1µM* | 16.2% | 14.4% | u
Cc1ccc(NC(=O)N2CCc3c(C(=O)NCc4ccco4)cccc32)cc1 | u | 1.12µM* | u | 0.0891µM* | 9.89µM* | 0.0785µM* | 0.0495µM*
Cc1ccc(S(=O)(=O)N2CCN(C3CCN(Cc4ccccn4)C3=O)CC2)cc1F (centres undefined) | -20.3% | 0.0% | -27.1% | i | x | x | x
COc1cccc(CC(=O)Nc2ccc(-c3nc4ccccc4s3)cc2Cl)c1 | x | x | x | x | 12.6% | 9.3% | -9.4%
CC#CCn1cc2c3c(cccc31)[C@H](CC(C)C)N[C@H](C(=O)N1CCOCC1)C2 | u | 7.0%[70.6 µM] | u | i | x | x | x
CCN1CCC(OCCCNC(=O)CCC[C@H]2NC[C@@H]3C[C@H]2CN(Cc2ccccc2)C3)CC1 | -5.6% | -13.7% | -15.8% | i | x | x | x
CN(C)[C@@H]1CN(C2CCCCCC2)CC[C@@H]1CO | i | 1.5% | i | i | x | x | x
COc1cccc(-c2cccc(C(=O)N3CCN(C(C)=O)CC3)c2)c1 | -22.3%[138 µM] | x | -14.9%[172 µM] | x | x | x | x
O=C1NC2(CCCN(CC3CC3)C2)Oc2ccccc21 (centres undefined) | -19.5%[138 µM] | 0.0%[70.6 µM] | -15.3%[172 µM] | i | x | x | x
